In PubChem BioAssay (EPA / NIEHS):
Inconclusive results are not listed. Calls of active or inactive are those of the source. The calls were made as follows, unless noted: active = hit-call score of the fitted dose curve at least 0.9, where 1 is the maximum; inconclusive = response in the unintended direction; inactive = score below 0.9.

Tests used:
[1] = read-out: Cellular tumor antigen p53 (Homo sapiens) (UniProt P04637); test: LTEA_HepaRG_TP53: Life Technologies and Expression Analysis (LTEA) Assay for Tumor Protein P53 (TP53) using HepaRG (AID 2283537; active = hit-call score of the fitted dose curve at least 0.9, where 1 is the maximum; inactive = score below 0.9); conditions: mRNA level, 48 h; actives raise or lower the signal
Procedure, shortened: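 Differentiated HepaRG cells in serum-free induction medium exposed 48 h in duplicate to 8 half-log concentrations, top 100 uM, 0.5% DMSO. TP53 mRNA by TaqMan qRT-PCR (Fluidigm), normalized to ACTB, GAPDH, POLR2A; fitted bidirectionally versus DMSO.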

[2] = read-out: UDP glucuronosyltransferase (UGT1A1), UGT1A1 (gene 54658); test: LTEA_HepaRG_UGT1A1: Life Technologies and Expression Analysis (LTEA) Assay for UDP glucuronosyltransferase (UGT1A1) using HepaRG (AID 2283538; active = hit-call score of the fitted dose curve at least 0.9, where 1 is the maximum; inactive = score below 0.9); conditions: mRNA level, 48 h; actives raise or lower the signal
Procedure, shortened: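 UGT1A1 transcript level, measured by qRT-PCR with three housekeeping genes for normalization, after 48 h treatment of human HepaRG cells (0.5% DMSO, duplicates, up to 100 uM, half-log steps, 8 points). Curves fit both directions against DMSO baseline.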

[3] = read-out: UDP glucuronosyltransferase (UGT1A6), UGT1A6 (gene 54578); test: LTEA_HepaRG_UGT1A6: Life Technologies and Expression Analysis (LTEA) Assay for UDP glucuronosyltransferase (UGT1A6) using HepaRG (AID 2283539; active = hit-call score of the fitted dose curve at least 0.9, where 1 is the maximum; inactive = score below 0.9); conditions: mRNA level, 48 h; actives raise or lower the signal
Procedure, shortened: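 Human HepaRG cells were dosed for 48 h in serum-free induction medium with 0.5% DMSO vehicle, eight-point half-log series from 100 uM, in duplicate. UGT1A6 mRNA was measured by qRT-PCR, normalized to ACTB, GAPDH, POLR2A, and fitted bidirectionally against DMSO.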

[4] = read-out: X-box binding protein 1 (XBP1), XBP1 (gene 7494); test: LTEA_HepaRG_XBP1: Life Technologies and Expression Analysis (LTEA) Assay for X-box binding protein 1 (XBP1) using HepaRG (AID 2283540; active = hit-call score of the fitted dose curve at least 0.9, where 1 is the maximum; inactive = score below 0.9); conditions: mRNA level, 48 h; actives raise or lower the signal
Procedure, shortened: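 Differentiated human HepaRG cells in serum-free induction medium were exposed in duplicate for 48 h to eight half-log concentrations up to 100 uM in 0.5% DMSO. XBP1 mRNA was quantified by qRT-PCR, normalised to ACTB, GAPDH and POLR2A, with bidirectional fitting against DMSO.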

[5] = LTEA_HepaRG_LDH_cytotoxicity: Cytotoxicity Assessment in the Life Technologies and Expression Analysis (LTEA) Assay (AID 2283563)
Procedure, shortened: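 Differentiated human HepaRG cells, plated 48 h beforehand, were switched to serum-free induction medium and exposed for 48 h to eight half-log concentrations (top 100 uM) in 0.5% DMSO. LDH was measured in spent medium; activity was fitted relative to DMSO vehicle.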

[6] = Tanguay_ZF_120hpf_MORT_legacy: (Legacy) Oregon State University Tanguay Lab 120 Hour Post-fertilization zebrafish Assay for Mortality (AID 2283633)
Procedure, shortened: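 Dechorionated Tropical 5D wild-type zebrafish embryos, one per well from 6 hpf, were statically exposed at 28C in the dark until 120 hpf (0.64% DMSO final). Mortality was scored as present/absent by brightfield microscopy, fitted positively versus DMSO.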

[7] = Tanguay_ZF_120hpf_YSE_legacy: (Legacy) Oregon State University Tanguay Lab 120 Hour Post-fertilization zebrafish Assay for Yolk Sac Edema (AID 2283634)
Procedure, shortened: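 Tropical 5D wild-type embryos, dechorionated with pronase at 4 hpf, were exposed singly from 6 hpf to 120 hpf under static, sealed, dark conditions at 28C with 0.64% DMSO final. Yolk sac edema was scored present/absent by brightfield microscopy.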

[8] = Tanguay_ZF_120hpf_AXIS_legacy: (Legacy) Oregon State University Tanguay Lab 120 Hour Post-fertilization zebrafish Assay for Body Axis Malformation (AID 2283635)
Procedure, shortened: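 Tropical 5D wild-type zebrafish embryos, dechorionated with pronase at 4 hpf, were placed singly in wells at 6 hpf and exposed statically to test chemical (0.64% DMSO final) at 28C until 120 hpf, then scored by brightfield for body axis defects.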

[9] = Tanguay_ZF_120hpf_EYE_legacy: (Legacy) Oregon State University Tanguay Lab 120 Hour Post-fertilization zebrafish Assay for Eye Malformation (AID 2283636);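 also: binary presence or absence of eye malformation scored by brightfield in 120 hpf larvae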
Procedure, shortened: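 5D wild-type embryos, pronase-dechorionated at 4 hpf; static exposure 6–120 hpf, 28C, dark; DMSO 0.64% final; 5uM trimethyltin chloride positive control. Binary eye-defect scoring at 120 hpf; dead embryos not scored.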

[10] = Tanguay_ZF_120hpf_SNOU_legacy: (Legacy) Oregon State University Tanguay Lab 120 Hour Post-fertilization zebrafish Assay for Snout Malformation (AID 2283637)
Procedure, shortened: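 Binary brightfield scoring of snout malformation at 120 hpf. Dechorionated 5D wild-type embryos, one per well, static exposure from 6 hpf at 28C, sealed and dark; final DMSO 0.64% (vol/vol), DMSO as baseline; 5uM trimethyltin chloride positive control.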

[11] = Tanguay_ZF_120hpf_JAW_legacy: (Legacy) Oregon State University Tanguay Lab 120 Hour Post-fertilization zebrafish Assay for Jaw Malformation (AID 2283638)
Procedure, shortened: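 Tropical 5D wild-type embryos, dechorionated with pronase at 4 hpf, were placed singly per well at 6 hpf and statically exposed at 28C until 120 hpf (0.64% DMSO final). Jaw malformation scored as present/absent by brightfield microscopy at 120 hpf, analyzed relative to DMSO.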

[12] = Tanguay_ZF_120hpf_OTIC_legacy: (Legacy) Oregon State University Tanguay Lab 120 Hour Post-fertilization zebrafish Assay for Otic Vesicle Malformation (AID 2283639)
Procedure, shortened: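 Binary scoring of otic vesicle defects at 120 hpf in zebrafish (Tropical 5D) held under static exposure at 28C, sealed and shaded, with final DMSO 0.64%. Embryos dying by 24 or 120 hpf excluded; fitted positively against DMSO.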

[13] = Tanguay_ZF_120hpf_PE_legacy: (Legacy) Oregon State University Tanguay Lab 120 Hour Post-fertilization zebrafish Assay for Pericardial Edema (AID 2283640)
Procedure, shortened: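 Tropical 5D wild-type zebrafish embryos were exposed statically to 120 hpf at 28C, sealed and foil-covered, in 0.64% DMSO final. Pericardial edema was scored present/absent by brightfield microscopy; dead embryos were not scored.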

[14] = Tanguay_ZF_120hpf_BRAI_legacy: (Legacy) Oregon State University Tanguay Lab 120 Hour Post-fertilization zebrafish Assay for Brain Malformation (AID 2283641)
Procedure, shortened: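 Tropical 5D wild-type zebrafish embryos were exposed statically in sealed, foil-covered plates at 28C until 120 hpf, with 0.64% (vol/vol) final DMSO. Brain malformation was scored present/absent by brightfield microscopy, relative to DMSO baseline.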

[15] = Tanguay_ZF_120hpf_SOMI_legacy: (Legacy) Oregon State University Tanguay Lab 120 Hour Post-fertilization zebrafish Assay for Somite Malformation (AID 2283647)
Procedure, shortened: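 Tropical 5D wild-type zebrafish embryos, dechorionated with pronase at 4 hpf, were placed singly at 6 hpf and statically exposed until 120 hpf at 28C in 0.64% DMSO. Somite malformation was scored present/absent by brightfield microscopy versus DMSO.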

[16] = Tanguay_ZF_120hpf_PFIN_legacy: (Legacy) Oregon State University Tanguay Lab 120 Hour Post-fertilization zebrafish Assay for Pectoral Fin Malformation (AID 2283648);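 also: each larva judged yes or no for fin defect by brightfield with dead larvae skipped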
Procedure, shortened: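 Binary pectoral fin malformation call at 120 hpf by brightfield microscopy; 5D wild-type zebrafish, chorion removed at 4 hpf, one embryo per well from 6 hpf, static exposure at 28C; DMSO (0.64% final) as baseline.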

[17] = Tanguay_ZF_120hpf_CFIN_legacy: (Legacy) Oregon State University Tanguay Lab 120 Hour Post-fertilization zebrafish Assay for Caudal Fin Malformation (AID 2283649)
Procedure, shortened: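 Tropical 5D wild-type embryos, dechorionated with pronase at 4 hpf, were placed singly in wells at 6 hpf and statically exposed to compound at 28C until 120 hpf (0.64% DMSO). Caudal fin malformation was scored present/absent by brightfield microscopy.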

[18] = Tanguay_ZF_120hpf_CIRC_legacy: (Legacy) Oregon State University Tanguay Lab 120 Hour Post-fertilization zebrafish Assay for Circulatory Malformation (AID 2283651)
Procedure, shortened: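 Binary circulatory malformation call at 120 hpf by brightfield imaging of zebrafish larvae; chorion removed at 4 hpf, static exposure from 6 hpf in sealed dark plates at 28C, final DMSO 0.64%; non-mortality endpoints skipped if embryo died.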

[19] = Tanguay_ZF_120hpf_SWIM_legacy: (Legacy) Oregon State University Tanguay Lab 120 Hour Post-fertilization zebrafish Assay for Swim Bladder Malformation (AID 2283654);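 also: swim bladder malformation in each larva scored yes or no under brightfield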
Procedure, shortened: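 Tropical 5D embryos dechorionated at 4 hpf; 1 embryo/well from 6 hpf; static, sealed, dark exposure at 28C until 120 hpf; final DMSO 0.64%; 5uM trimethyltin chloride positive control; swim bladder defect recorded yes/no; dead embryos not scored.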

[20] = Tanguay_ZF_120hpf_TRUN_legacy: (Legacy) Oregon State University Tanguay Lab 120 Hour Post-fertilization zebrafish Assay for Truncated Body (AID 2283655)
Procedure, shortened: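 Tropical 5D wild-type embryos, dechorionated with pronase at 4 hpf, were placed singly in wells at 6 hpf and statically exposed at 28C until 120 hpf, final DMSO 0.64%. Truncated body was scored present/absent by brightfield microscopy.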

Measured: outcome

Sequence of Cellular tumor antigen p53 (Homo sapiens) (P04637 whole entry, looked up): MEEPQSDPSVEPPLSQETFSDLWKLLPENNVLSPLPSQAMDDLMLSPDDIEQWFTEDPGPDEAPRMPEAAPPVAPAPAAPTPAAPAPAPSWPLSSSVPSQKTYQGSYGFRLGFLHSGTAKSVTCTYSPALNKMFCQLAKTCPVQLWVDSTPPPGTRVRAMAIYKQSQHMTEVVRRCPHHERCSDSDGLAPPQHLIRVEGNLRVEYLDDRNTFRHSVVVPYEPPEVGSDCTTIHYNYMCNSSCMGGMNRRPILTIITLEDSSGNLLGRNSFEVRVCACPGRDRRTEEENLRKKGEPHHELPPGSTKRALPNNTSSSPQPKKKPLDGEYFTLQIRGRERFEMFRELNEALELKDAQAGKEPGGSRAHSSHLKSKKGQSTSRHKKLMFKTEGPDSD

N#CCCCCC#N
inactive: all assays above
